Compound activity as filed in PubChem.
MazEF act: increases E. coli MazEF RNase cleavage of RNA | P0AE70 | FAM/BHQ RNA-DNA oligo cleavage fluorescence, 5 h | activation, % at 20 µM | actives 0.32% (n = 350,000) | AID 504720; in the data active means activation above about 50%
Target sequence (P0AE70 whole entry, looked up): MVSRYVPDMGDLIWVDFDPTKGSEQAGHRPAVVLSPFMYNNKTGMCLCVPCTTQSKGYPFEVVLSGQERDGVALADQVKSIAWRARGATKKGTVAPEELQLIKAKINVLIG
PfHsp40 rescue: compounds rescuing yeast from Plasmodium falciparum HSP40 toxicity; S. cerevisiae expressing PfHsp40, growth rescue, ATP luminescence; growth rescue, % at 12.5 µM; actives 0.68% (n = 340,000); AID 504582; in the data active means growth rescue above about 28%, passing the limit was not always enough;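 further: yeast W303a lacking pdr1 and pdr3 grown in galactose medium; growth measured after three days at 30 °C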
3CLpro inhibitor: SARS-CoV 3CLpro protease inhibition | P0C6X7 | recombinant SARS-CoV 3CLpro, quenched FRET peptide cleavage | inhibition, % at 6 µM | actives 0.14% (n = 290,000) | AID 1706; in the data active means inhibition above about 12%
Y pestis TopoI: inhibitors of Yersinia pestis topoisomerase I; activity, % at 10 µM; Y. pestis Topo-I cleavage product accumulation, plate reader; actives 0.064% (n = 360,000); AID 504884; in the data active means activity above about 50%, passing the limit was not always enough
BJeLR lethal: kills HRASV12-expressing BJeLR cells. AID 1554. actives 0.17% (n = 300,000). BJeLR (HRASV12) viability, CellTiter-Glo ATP luminescence, 48 h. inhibition, % (concentration not given with the values); in the data active means inhibition above about 50%
Mtb BioA inh: blocks M. tuberculosis BioA enzyme activity; inhibition, % at 9.99 µM; AID 602481; actives 0.096% (n = 360,000); purified M. tuberculosis BioA enzyme, plate reader; in the data active means inhibition above about 40%
Numbers stand for hits; . = inactive; ? = inconclusive; / = no result shown. An excerpt weighted towards active compounds, which were near 1.1% of everything screened.

SMILES	MazEF act	PfHsp40 rescue	3CLpro inhibitor	Y pestis TopoI	BJeLR lethal	Mtb BioA inh
CCOc1cc(C(C(=O)NCC2CCCO2)N(C(=O)Cn2nnc3ccccc32)c2ccc(NC(C)=O)cc2)ccc1O (stereo not drawn)	.	.	.	.	.	.
C[C@H](CO)N1C[C@H](C)[C@H](CN(C)C(=O)C2CCCCC2)Oc2ncc(C#Cc3ccccc3F)cc2C1=O	/	/	/	/	/	.
C=CCn1c(CNC(=O)c2cccs2)nnc1SCC(=O)c1ccc(Br)cc1	71	.	.	.	.	.
O=C1C(=C(c2ccccc2)c2ccccc2)Nc2ccccc21	.	78	.	.	.	.
Cc1cccc(NC(=O)Cn2c(=O)n(CCC(=O)NC3CCCC3)c(=O)c3ccccc32)c1	84	.	.	.	.	.
CCOCCCNC(=O)C1(O)c2cc(Br)ccc2NC(=O)N1c1ccc(OCC)cc1 (stereo not drawn)	.	51	.	.	.	.
COC(=O)Cn1cc(C=C2C(=O)N(C)C(=O)N(C)C2=O)c2ccccc21	194.7	/	.	/	.	/
O=C(Cn1nnc(-c2ccccc2)n1)NNC(=O)c1ccccc1	.	.	.	.	.	/
O=C(O)CCCc1ccc2c(c1)CCc1ccccc1-2	.	185	/	.	.	.
CC(C)CN(C(=O)c1cccc(S(=O)(=O)N2CCN(Cc3ccccc3)CC2)c1)C1CCS(=O)(=O)C1 (stereo not drawn)	.	347	/	.	.	.
CN1C(=O)c2cc(NC(=O)Nc3ccccc3F)ccc2OC[C@@H]2O[C@H](CC(=O)O)CC[C@@H]21	/	/	/	/	/	.
CC(=O)CCSc1nnc(-c2cccc(S(=O)(=O)N3CCOCC3)c2)o1	.	.	/	.	.	/
C/C(=N\NC(=O)c1ccccc1NC(=O)c1ccc(Cl)cc1)c1ccncc1	.	.	.	.	132	/
Cc1nnsc1C(=O)N/N=C/c1ccccc1	.	.	.	.	.	/
Cc1c(C(=O)OCC(=O)N2CC(=O)Nc3ccccc32)oc2ccc(Br)cc12	.	.	.	.	68	.
C/C=C/c1ccc2c(c1)O[C@@H](CN(C)C(=O)C1CC1)[C@@H](C)CN([C@@H](C)CO)S2(=O)=O	/	/	/	/	/	.
Cc1ccc(NC(=O)c2ccccc2NS(=O)(=O)c2ccc(Cl)s2)cc1	.	80.1	.	.	.	.
C(=N/N1CCN(c2ccccc2)CC1)/c1ccncc1	.	164	.	.	.	/
COc1cccc2c1nc(C)c1cc(C)oc12	.	.	.	.	.	.
COc1cccc(Oc2cn[nH]c2-c2ccc(OC)cc2O)c1	.	.	.	.	.	.
COc1ccc(COC(=O)c2cc([N+](=O)[O-])ccc2N2CCOCC2)cc1F	.	.	/	.	55	.
CCCC#Cc1ccc2c(c1)O[C@@H](CN(C)C(=O)C1CC1)[C@H](C)CN([C@H](C)CO)S2(=O)=O	/	/	/	/	/	.
CO[C@H]1CN(C)C(=O)c2ccc(NS(=O)(=O)c3ccccc3)cc2OC[C@H](C)N(C(=O)NC(C)C)C[C@H]1C	/	/	/	/	/	.
COc1ccc(-c2cc3ncc(C(C)=O)c(C)n3n2)cc1	.	53	.	.	.	/
C[C@H]1O[C@@H](O[C@H]2[C@@H](O)C[C@H](O[C@H]3[C@@H](O)C[C@H](O[C@H]4CC[C@@]5(C)[C@H](CC[C@@H]6[C@@H]5CC[C@]5(C)[C@@H](C7=CC(=O)OC7)CC[C@]65O)C4)O[C@@H]3C)O[C@@H]2C)C[C@H](O)[C@@H]1O	.	/	.	/	/	/
SMILES	MazEF act	PfHsp40 rescue	3CLpro inhibitor	Y pestis TopoI	BJeLR lethal	Mtb BioA inh
COc1ccc(OC)c(C(c2c(O)c3ccccc3oc2=O)c2c(C)n(C)n(-c3ccccc3)c2=O)c1 (stereo not drawn)	.	46	.	.	.	.
Cc1ccc2c(c1)S/C(=C\c1cccc[n+]1C)N2CCO	.	.	.	.	.	.
C[C@@H]1CN([C@@H](C)CO)C(=O)c2cccc(NC(=O)Nc3ccccc3)c2O[C@H]1CN(C)C(=O)Nc1ccc(F)cc1	/	/	/	/	/	.
Cc1ccccc1NC(=O)Nc1ccc2c(c1)C(=O)N(C)[C@H]1CC[C@@H](CC(=O)O)O[C@@H]1CO2	/	/	/	/	/	.
O=C(Nc1ccc(F)cc1)N1CCCCN2[C@H](C1)[C@H](c1ccc(C3=CCCCC3)cc1)[C@@H]2CO	/	/	/	/	/	.
COc1ccccc1NC(=O)C(=N\O)/C(C)=N/O	.	.	.	.	.	/
C(C#CCCCCCCCCC[n+]1ccccc1)#CCCCCCCCCC[n+]1ccccc1	.	?	.	.	52	.
CC(=O)N1c2ccc(C)cc2Sc2c1ccc1ccccc21	.	30	/	.	/	.
